Screening data deposited in PubChem BioAssay by National Center for Advancing Translational Sciences (NCATS).
FBPA Giardia inh: blocks Giardia fructose-bisphosphate aldolase activity | A8B2U2 | purified Giardia FBPA | Potency, µM (doses to about 59.6 µM), usual class: inhibitors | 290,000 tested, 0.71% active | AID 2451; further: nearly all actives have a fitted effect of over 55% in size
Target sequence (A8B2U2 whole entry, looked up): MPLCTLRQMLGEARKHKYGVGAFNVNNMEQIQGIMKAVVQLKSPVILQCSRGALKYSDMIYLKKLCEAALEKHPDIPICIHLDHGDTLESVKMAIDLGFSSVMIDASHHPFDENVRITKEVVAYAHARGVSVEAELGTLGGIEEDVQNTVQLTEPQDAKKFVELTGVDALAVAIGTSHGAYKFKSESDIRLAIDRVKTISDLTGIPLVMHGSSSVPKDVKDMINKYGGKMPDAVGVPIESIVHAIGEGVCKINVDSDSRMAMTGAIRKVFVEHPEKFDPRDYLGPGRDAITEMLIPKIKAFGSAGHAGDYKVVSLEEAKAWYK
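40 nM FBPA preincubated 10 min at RT with compound (up to 57.5 uM final), then substrate plus GAPDH/TPI/NAD/arsenate coupling and diaphorase/resazurin added. Fluorescence read after 20 min at RT, 525/598 nm.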
LmPK inhibitor: blocks Leishmania mexicana pyruvate kinase activity; Q27686; purified LmPK, Kinase-Glo ATP luminescence, 1 h; Potency, µM (titrated, usually from 57.5 µM), most hits filed as inhibitors; 290,000 tested, 0.37% active
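Purified LmPK (0.1 nM) converted ADP (0.1 mM) to ATP with PEP (0.5 mM) in imidazole buffer pH 7.2 with KCl and MgCl2, 1 h at room temperature. ATP was read by Kinase-Glo luminescence; data normalized to uninhibited and no-enzyme controls.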
RE007 growth inh: less growth of the S. pombe RE007 Vpr strain; 360,000 tested, 0.21% active; Potency, µM (highest dose often 92.2 µM), usual class: inhibitors; S. pombe RE007 Vpr strain, BacTiter-Glo ATP luminescence, 24 h; AID 651644; active means well fitted falling curve with a large enough effect; inconclusive means small, poorly fitted or top-dose-only effect; inactive means no such curve, though single readings can be large or run the other way; further: nearly all actives have a fitted effect of over 50% in size
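Fission yeast RE007 carrying one integrated HIV-1 vpr copy, seeded at OD 0.01 in PMG+AL medium with 23 nL pinned compound. Grown 24 h at 30 degrees; viability read by BacTiter-Glo luminescence after 5 min.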
Sm TGR inh: S. mansoni TGR enzyme inhibition. Potency, µM (doses to about 114 µM), usual class: inhibitors. AID 485364. 360,000 tested, 3% active. purified TGR, DTNB reduction, TNB absorbance 405 nm. Q962Y6; further: nearly all actives have a fitted effect of over 60% in size
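TGR 20 nM + NADPH 100 uM (dispensed conc.), cpd preinc 15 min RT; start with NADPH (500 uM addition) then DTNB (15 mM addition). Kinetic TNB absorbance, 405 nm filter. Four-parameter Hill fit across titration.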
Tb PYK inh: inhibitors of Trypanosoma brucei pyruvate kinase; TbPYK enzyme, Kinase-Glo Plus ATP luminescence, 45 min; AID 624173; Q57TT1; Potency, µM (titrated, usually from 76.8 µM), actives largely listed as inhibitors; 410,000 tested, 0.12% active; further: nearly all actives have a fitted effect of over 50% in size
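ADP (130 uM final) triggers the TbPYK reaction after compound addition; incubation is 45 min at room temperature. Kinase-Glo Plus is then added and luminescence imaged. Normalized data are fitted to concentration-effect curves.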
Large screens that a line does not name were inactive. This is a sample that favours compounds with a hit; in the whole collection about 3.3% have one here. Unless noted, the call rests on the fitted dose curve; in most records, active means well fitted curve in the direction sought with a large enough effect; inconclusive means small, poorly fitted or top-dose-only effect, or another doubt; inactive means no such curve, though single readings can be large; an effect the other way counts as inactive or inconclusive.

CC1CCCC(NC(=O)NC(=O)CCl)C1C (stereo unspecified)	Sm TGR inh 2.8µM
N/C(=N\OC(=O)c1cccc([N+](=O)[O-])c1)c1ccccn1	none
Cn1nnnc1SCC(=O)NCC(=O)c1ccccc1	Sm TGR inh 20µM, Tb PYK inh inconclusive
COc1ccc(CN2CCNC(=O)C2CC(=O)N(C)CC2CCOCC2)cc1OC (stereo unspecified)	Sm TGR inh inconclusive
Cc1cc(SCC(=O)N(C)C2CCCCC2)nc2ccccc12	none (no result: FBPA Giardia inh, LmPK inhibitor, Sm TGR inh)
CCN(CC)S(=O)(=O)c1ccc(C)c(N=C=S)c1	Sm TGR inh 39.8µM
Cc1ccc(S(=O)(=O)CCC(=O)N(CCCN2CCOCC2)c2nc3ccccc3s2)cc1	Sm TGR inh 14µM (no result: FBPA Giardia inh, LmPK inhibitor)
O=C(/C=C/c1ccc(Cl)cc1)NCCCN1CCOCC1	none
O=[N+]([O-])c1cc(C=Nc2ccc3ccccc3c2)ccc1Br	Sm TGR inh 45µM
CCOc1cccc(CNCCO)c1OCc1ccc(Cl)cc1Cl	none
CCSc1ncc(Cl)c(C(=O)Nc2ccc(S(=O)(=O)N3CCCCC3CC)cc2)n1 (stereo unspecified)	none (no result: FBPA Giardia inh, LmPK inhibitor, RE007 growth inh)
CC1CCCN(C(=O)C(C)Nc2cc(Cl)ccc2N2CCOCC2)C1 (stereo unspecified)	Sm TGR inh 39.8µM
O=C1NC(=O)N(Cc2ccc(F)cc2)C(=O)/C1=C\C=C\c1ccco1	Sm TGR inh 7.9µM
COc1ccc(OC)c(S(=O)(=O)Nc2ccc(O)c3ccccc23)c1	FBPA Giardia inh inconclusive, Sm TGR inh 10µM, Tb PYK inh inconclusive
COC(=O)c1ccc(Cn2c(C)c(C(=O)NCc3cccc([N+](=O)[O-])c3)sc2=O)o1	none (no result: FBPA Giardia inh, LmPK inhibitor, Sm TGR inh)
O=C(CCNC(=O)c1ccc(Br)cc1)Nc1ccc(S(=O)(=O)N2CCOCC2)cc1	none (no result: FBPA Giardia inh, LmPK inhibitor, Sm TGR inh)
COC(=O)c1ccc(CSc2nc3ccc(S(N)(=O)=O)cc3[nH]2)cc1	FBPA Giardia inh inconclusive
CC(=O)c1cccc(NC(=O)CN(Cc2ccccc2)S(C)(=O)=O)c1	none
CCSC1=NC2(CCCCC2)Nc2sc3c(c21)CCCC3	RE007 growth inh 39.8µM, Sm TGR inh 56.2µM
Cc1cc(NS(=O)(=O)c2ccc(NC(=S)NC(=O)c3cccnc3)cc2)no1	RE007 growth inh inconclusive
Cc1ccc(S(=O)(=O)CCC(=O)c2ccc(O)cc2O)cc1	RE007 growth inh inconclusive, Sm TGR inh 0.45µM
Cc1c(C(=O)N(C)CCC#N)oc2ccc(S(=O)(=O)N3CCOCC3)cc12	none
Cc1ccc(NC(=O)/C(=C\c2ccco2)NC(=O)c2ccco2)cc1	Sm TGR inh 45µM
Oc1ccc(Cl)cc1/C=N/c1nccs1	Sm TGR inh 20µM
O=C1c2c(O)cccc2C(C2OC(CO)[C@@H](O)[C@H](O)[C@H]2O)c2cc(CO)cc(O)c21 (stereo partly specified)	Sm TGR inh 40µM (no result: FBPA Giardia inh, LmPK inhibitor)
CC1CC(NC(=O)c2cc3c(=O)n4ccccc4nc3n2C)CC(C)(C)C1 (stereo unspecified)	none (no result: FBPA Giardia inh)
Cc1cc2cc(CCNC(=O)c3ccc(Br)o3)c(=O)[nH]c2cc1C	Sm TGR inh 35µM
CCC(C)N1CCNCC1 (stereo unspecified)	none (no result: Sm TGR inh)
Cc1cccc(C)c1NC(=O)CNC(=O)c1ccc(S(=O)(=O)NCc2ccco2)cc1	Sm TGR inh 20µM (no result: FBPA Giardia inh, LmPK inhibitor)
Cc1c(NC(=S)NC(=O)c2sc3ccccc3c2Cl)cccc1C(=O)O	Sm TGR inh 3.2µM
NS(=O)(=O)c1ccc(N=Nc2ccc(=O)[nH]c2O)cc1	FBPA Giardia inh 5.61µM, Sm TGR inh 22.4µM
CCCCN1C(=O)C(O)=C(C(C)=O)C1c1ccccc1 (stereo unspecified)	none
CCCCN1C(=O)CC(Sc2ccccc2C(=O)O)C1=O (stereo unspecified)	Sm TGR inh 20µM
C#CCOCCOCCOCCNc1nc(N2CCN(C(=O)CCCCCCCCCCNC(=O)[C@H]([C@@H](C)CC)n3cc(CCCCN=C(N)N)nn3)CC2)nc(N2CCN(C(=O)CCCCCCCCCCNC(=O)[C@H](CCCCN)n3cc(C)nn3)CC2)n1	Sm TGR inh 40µM (no result: FBPA Giardia inh, LmPK inhibitor)
CCCCn1c(N)c(N(CC(C)C)C(=O)c2ccc(Cl)c(S(=O)(=O)N3CCCC3)c2)c(=O)[nH]c1=O	none (no result: FBPA Giardia inh, LmPK inhibitor)
Cc1c(C(=O)N(C)c2cccc(C(F)(F)F)c2)sc2nc3n(c(=O)c12)CCCCC3	Sm TGR inh 10µM (no result: FBPA Giardia inh, LmPK inhibitor, RE007 growth inh)
Cc1cc(C)c2oc(-c3ccc(C)c(NC(=S)NC(=O)/C=C/c4ccco4)c3)nc2c1	Sm TGR inh inconclusive
